Laboratory results as given in PubChem BioAssay AID1159580 (chemical genetic matrix, 2015).
Out of some 5,500 compounds screened, about 2,000 (36%) were called active. Another 18% or so got no clear call; they are omitted. Cut-off read from the data, not from the text of the source: active = normalized growth mostly below about 0.91 (no sharp cut-off); inconclusive = no clear call, values can overlap the other calls; inactive = mostly above about 0.92. The list shows a part of the results.

Assay: chemical genetic growth profiling, strain panel (AID 1159580);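 note: tested at 20 µM; growth read once vehicle control cultures reached saturation at 30 °C; 1 = growth at the plate median or of vehicle wells; lower values mean less growth of the strain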
Conditions: growth OD

Measured: normalized growth

COc1ccc(NS(=O)(=O)c2ccc(N)cc2)nn1
inactive: S. cerevisiae deletion strains, locus YKL009W, strain mrt4, active compounds read low 1 | S. cerevisiae deletion strains, locus YKL068W, active compounds read low 0.997 | S. cerevisiae deletion strains, locus YKL085W, strain MDH1 (second series), active compounds read low 0.999 | S. cerevisiae deletion strains, locus YKL085W, strain MDH1, active compounds read low 0.999 | S. cerevisiae deletion strains, locus YKL160W, strain elf1, active compounds read low 0.984 | S. cerevisiae deletion strains, locus YKL190W, strain CNB1, active compounds read low 1.02 | S. cerevisiae deletion strains, locus YKR001C, strain vps1, active compounds read low 0.985 | S. cerevisiae deletion strains, locus YKR026C, strain gcn3, active compounds read low 1.01 | S. cerevisiae deletion strains, locus YKR091W, strain srl3, active compounds read low 0.993 | S. cerevisiae deletion strains, locus YLL001W, strain dnm1, active compounds read low 0.967 | S. cerevisiae deletion strains, locus YLL026W, active compounds read low 0.997 | S. cerevisiae deletion strains, locus YLL041C, strain sdh2, active compounds read low 0.993 | S. cerevisiae deletion strains, locus YLR027C, strain aat2, active compounds read low 1 | S. cerevisiae deletion strains, locus YLR039C, strain RIC1, active compounds read low 1.01 | S. cerevisiae deletion strains, locus YLR058C, strain SHM2, active compounds read low 1.03 | S. cerevisiae deletion strains, locus YLR102C, strain apc9, active compounds read low 0.986 | S. cerevisiae deletion strains, locus YLR113W, strain HOG1, active compounds read low 1.01 | S. cerevisiae deletion strains, locus YLR221C, strain rsa3, active compounds read low 0.989 | S. cerevisiae deletion strains, locus YLR258W, strain gsy2, active compounds read low 0.971 | S. cerevisiae deletion strains, locus YLR262C, strain YPT6 (second series), active compounds read low 1.02 | S. cerevisiae deletion strains, locus YLR262C, strain YPT6, active compounds read low 1.06 | S. cerevisiae deletion strains, locus YLR268W, strain sec22, active compounds read low 0.99 | S. cerevisiae deletion strains, locus YLR320W, strain mms22, active compounds read low 0.961 | S. cerevisiae deletion strains, locus YLR330W, strain CHS5, active compounds read low 1.01 | S. cerevisiae deletion strains, locus YLR342W, strain FKS1 (second series), active compounds read low 1.01 | S. cerevisiae deletion strains, locus YLR342W, strain FKS1, active compounds read low 0.963 | S. cerevisiae deletion strains, locus YLR357W, strain rsc2, active compounds read low 0.945 | S. cerevisiae deletion strains, locus YLR370C, strain arc18, active compounds read low 0.999 | S. cerevisiae deletion strains, locus YLR371W, strain rom2, active compounds read low 0.983 | S. cerevisiae deletion strains, locus YLR384C, strain iki3, active compounds read low 1.02 | S. cerevisiae deletion strains, locus YLR418C, strain cdc73, active compounds read low 1 | S. cerevisiae deletion strains, locus YML016C, strain PPZ1, active compounds read low 1.02 | S. cerevisiae deletion strains, locus YML032C, strain rad52, active compounds read low 0.994 | S. cerevisiae deletion strains, locus YML120C, strain ndi1, active compounds read low 1 | S. cerevisiae deletion strains, locus YML124C, strain tub3, active compounds read low 0.994 | S. cerevisiae deletion strains, locus YMR058W, strain fet3, active compounds read low 1.01 | S. cerevisiae deletion strains, locus YMR078C, strain ctf18, active compounds read low 0.997 | S. cerevisiae deletion strains, locus YMR125W, strain sto1, active compounds read low 1.01 | S. cerevisiae deletion strains, locus YMR129W, active compounds read low 0.989 | S. cerevisiae deletion strains, locus YMR205C, strain PFK2, active compounds read low 0.986 | S. cerevisiae deletion strains, locus YMR223W, strain ubp8, active compounds read low 0.99 | S. cerevisiae deletion strains, locus YMR231W, strain pep5, active compounds read low 0.994 | S. cerevisiae deletion strains, locus YMR307W, strain GAS1, active compounds read low 1.01 | S. cerevisiae deletion strains, locus YNL067W, strain RPL9B, active compounds read low 1.03 | S. cerevisiae deletion strains, locus YNL071W, strain lat1, active compounds read low 1 | S. cerevisiae deletion strains, locus YNL128W, strain TEP1, active compounds read low 1.02 | S. cerevisiae deletion strains, locus YNL153C, strain GIM3, active compounds read low 1.04 | S. cerevisiae deletion strains, locus YNL183C, strain NPR1, active compounds read low 0.935 | S. cerevisiae deletion strains, locus YNL209W, strain ssb2, active compounds read low 1.01 | S. cerevisiae deletion strains, locus YNL233W, strain BNI4, active compounds read low 1.03 | S. cerevisiae deletion strains, locus YNL248C, strain rpa49, active compounds read low 0.994 | S. cerevisiae deletion strains, locus YNL250W, strain rad50, active compounds read low 0.984 | S. cerevisiae deletion strains, locus YNL271C, strain bni1, active compounds read low 0.983 | S. cerevisiae deletion strains, locus YNL298W, strain CLA4, active compounds read low 0.981 | S. cerevisiae deletion strains, locus YNL307C, strain MCK1, active compounds read low 0.993 | S. cerevisiae deletion strains, locus YNL322C, strain KRE1 (second series), active compounds read low 0.974 | S. cerevisiae deletion strains, locus YNR049C, strain mso1, active compounds read low 0.999 | S. cerevisiae deletion strains, locus YNR052C, strain pop2, active compounds read low 0.987 | S. cerevisiae deletion strains, locus YOL006C, strain TOP1, active compounds read low 1.09 | S. cerevisiae deletion strains, locus YOL012C, strain htz1 1.23 | S. cerevisiae deletion strains, locus YOL147C, strain pex11, active compounds read low 0.99 | S. cerevisiae deletion strains, locus YOR001W, strain rrp6, active compounds read low 1 | S. cerevisiae deletion strains, locus YOR061W, strain CKA2, active compounds read low 1.02 | S. cerevisiae deletion strains, locus YOR069W, strain VPS5, active compounds read low 1.01 | S. cerevisiae deletion strains, locus YOR070C, strain gyp1, active compounds read low 1 | S. cerevisiae deletion strains, locus YOR080W, strain dia2, active compounds read low 1 | S. cerevisiae deletion strains, locus YOR083W, strain WHI5, active compounds read low 0.947 | S. cerevisiae deletion strains, locus YOR106W, strain vam3, active compounds read low 1 | S. cerevisiae deletion strains, locus YOR136W, strain idh2, active compounds read low 0.996 | S. cerevisiae deletion strains, locus YOR144C, strain elg1, active compounds read low 0.992 | S. cerevisiae deletion strains, locus YOR184W, strain ser1, active compounds read low 0.996 | S. cerevisiae deletion strains, locus YOR231W, strain MKK1, active compounds read low 0.998 | S. cerevisiae deletion strains, locus YOR265W, strain rbl2, active compounds read low 1 | S. cerevisiae deletion strains, locus YOR270C, strain vph1, active compounds read low 1.05 | S. cerevisiae deletion strains, locus YOR290C, strain snf2, active compounds read low 0.991 | S. cerevisiae deletion strains, locus YOR316C, strain cot1, active compounds read low 0.985 | S. cerevisiae deletion strains, locus YPL051W, strain arl3, active compounds read low 0.976 | S. cerevisiae deletion strains, locus YPL055C, strain LGE1, active compounds read low 1.07 | S. cerevisiae deletion strains, locus YPL078C, strain atp4, active compounds read low 0.994 | S. cerevisiae deletion strains, locus YPL106C, strain sse1, active compounds read low 0.96 | S. cerevisiae deletion strains, locus YPL240C, strain hsp82, active compounds read low 1 | S. cerevisiae deletion strains, locus YPL241C, strain CIN2, active compounds read low 1.01 | S. cerevisiae deletion strains, locus YPL256C, strain CLN2, active compounds read low 0.985 | S. cerevisiae deletion strains, locus YPR119W, strain clb2, active compounds read low 0.997 | S. cerevisiae deletion strains, locus YPR141C, strain kar3, active compounds read low 0.988 | S. cerevisiae deletion strains, locus YPR163C, strain tif3, active compounds read low 0.99 | S. cerevisiae deletion strains, locus YPR167C, strain met16, active compounds read low 0.992 | S. cerevisiae deletion strains, strain wtn01, active compounds read low 0.986 | S. cerevisiae strains, strain wild type, active compounds read low 1.01
